Results on 96 compounds are retold here after PubChem BioAssay AID431 (Sanford-Burnham Center for Chemical Genomics, 2006).

In all, about 63,000 compounds went through this assay and about 1,100 (1.7%) were called active.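 Rule for the calls: active = compounds whose percent cytotoxicity in the single-dose primary screen, scaled between solvent and toxic-drug controls, exceeds 50; inactive = the rest.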 The full list was thinned out, with actives kept by preference. Potency and affinity values are given separately.

The nature of the assay: cytotoxicity in KRAS-transformed pancreatic duct cells, primary screen, cell-based, fluorescence, HTS (AID 431).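 Note: 0% = DMSO solvent wells and 100% = doxorubicin-treated wells.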 The note with it: HPDE-C7K KRASV12 cells, Alamar Blue viability, 48 h; at 10 µM; hits give high values. On the technique in general: The colour change of resazurin is a common sign of viable cells or microbes.
With `C=CCn1c(NC(=O)c2ccccc2Cl)c(C#N)c2nc3ccccc3nc21`, the cytotoxicity was 7.7% (inactive).

As for `Cc1cc2nc(SCCN3CCCC3)[nH]c2cc1C`, the cytotoxicity is 16.7% (inactive).

Regarding `N#CC1=C(N)NC(SCC(=O)Nc2ccccc2)=C(C#N)C12CCCC2`, the cytotoxicity was 0.4% (inactive).

Regarding `CCOC(=O)C1CCN(c2ncnc3c2cnn3-c2ccccc2)CC1`, the cytotoxicity is 2.3% (inactive).

As to `Cn1nnnc1CCOCCc1nnnn1C`, the cytotoxicity is 14.6% (inactive).

As to `Cc1ccc2nc(NC3=NCN(Cc4ccco4)CN3)nc(C)c2c1`, the cytotoxicity was 8.2% (inactive).

As for `Cc1[nH]c2ccc(-c3nnc(SCC(=O)c4ccc(F)cc4)o3)cc2c1C`, the cytotoxicity was -0.1% (inactive).

As for `Cc1nn(Cc2ccccc2Cl)c(C)c1NC(=O)C1C2CCC(O2)C1C(=O)O` (stereo unspecified), the cytotoxicity is 0.4% (inactive).

As to `O=C(c1ccccc1C(=O)N1CCN(c2ccccc2F)CC1)N1CCN(c2ccccc2F)CC1`, the cytotoxicity is 4% (inactive).

Take `Cc1cc(C)c(C#N)c(SCC(=O)CC(=O)OC(C)C)n1`: the cytotoxicity is 29.7% (inactive).

With `COc1ccc(CCNC(=O)c2nonc2N)cc1OC`, the cytotoxicity is 0.1% (inactive).

Take `CN(C)c1ccc2c(c1)OC(N)=C(C#N)C2c1cccc(F)c1` (stereo unspecified): the cytotoxicity was 55.5% (active).

Take `CC(=O)O[C@@]12CO[C@@H]1C[C@H](O)[C@@]1(C)C(=O)[C@H](O)C3=C(C)[C@@H](OC(=O)[C@H](O)[C@@H](NC(=O)OC(C)(C)C)c4ccccc4)C[C@](O)([C@@H](OC(=O)c4ccccc4)[C@H]21)C3(C)C`: the cytotoxicity was 52.1% (active).

As to `c1ccc2c(c1)[nH]c1c(N3CCSCC3)ncnc12`, the cytotoxicity is 44.2% (inactive).

On to `O=C(O)c1[nH]c2ccc(Cl)cc2c1CC(=O)N1CCN(c2ccccc2)CC1`, for which the cytotoxicity was 8% (inactive).

In the case of `O=C(CSc1nc2ccccc2c(=O)n1Cc1ccco1)NCc1ccco1`, the cytotoxicity is -11.8% (inactive).

Turning to `C=CCN1C(=Nc2ccccc2)SC/C1=C\C(=O)OC`, the cytotoxicity was -1.6% (inactive).

Turning to `O=C(CSc1nnc(Cc2ccccc2)o1)Nc1ccc(Br)cn1`, the cytotoxicity was -11.2% (inactive).

Consider `Nc1nc(NC(=O)c2cccnc2)nn1-c1ccccc1`, for which the cytotoxicity is 0.1% (inactive).

With `COc1ccc(N2CCN(CCCNC(=O)CCCn3c(=O)[nH]c4ccsc4c3=O)CC2)cc1`, the cytotoxicity is 10.4% (inactive).

Consider `COc1ccc(CN2C(=O)NC3(CCCCCC3)C2=O)cc1F`, for which the cytotoxicity is -2.8% (inactive).

As for `CCN1CCCC1CNc1ncnc2c1[nH]c1ccc(Cl)cc12` (stereo unspecified), the cytotoxicity was 10.9% (inactive).

As for `N=c1n(CCN2CCCC2)c2ccccc2n1CC(O)c1ccco1` (stereo unspecified), the cytotoxicity was -3.9% (inactive).

For the compound `O=C(NCc1ccco1)c1cccnc1-c1nc2ccccc2s1`, the cytotoxicity was 0% (inactive).

For the compound `COc1cc2c(C(=O)N3CCN(Cc4ccc5c(c4)OCO5)CC3)cn(C)c(=O)c2cc1OC`, the cytotoxicity was -9% (inactive).

`c1ccc(-n2nnnc2Sc2n[nH]c(-c3ccncc3)n2)cc1`: the cytotoxicity was -8.6% (inactive).

On to `CSc1ccc(S(=O)(=O)Nc2ccc(N3CCOCC3)c(Cl)c2)cc1`, for which the cytotoxicity is -2.9% (inactive).

Turning to `COc1ccc(NC(=O)c2ccc(COc3ccccc3Br)o2)cc1OC`, the cytotoxicity was 40.4% (inactive).

Turning to `Cc1ccc(S(=O)(=O)N(C)CCCC(=O)NCc2ccc3c(c2)OCO3)cc1`, the cytotoxicity was -7.5% (inactive).

As for `CCn1c(=O)c(C(=O)NCCNCCO)c(O)c2ccccc21`, the cytotoxicity was 13.9% (inactive).

Turning to `Fc1cccc(Cl)c1Cn1nnc(-c2ccc3c(c2)OCO3)n1`, the cytotoxicity is -3.6% (inactive).

Consider `CCCC(=O)N1CCN(c2ccc(NC(=O)c3cc4ccccc4o3)cc2)CC1`, for which the cytotoxicity was -19% (inactive).

Consider `CC(C)CNC(=O)c1c(N)n(/N=C/c2ccccn2)c2nc3ccccc3nc12`, for which the cytotoxicity was 1.7% (inactive).

Consider `O=C(CSc1nnc(SCc2ccc(Cl)cc2)s1)N1CCN(C(=O)c2ccco2)CC1`, for which the cytotoxicity is -15.2% (inactive).

Take `COC(=O)c1ccccc1NC(=O)CN1CCC(n2nnc3cc(C)ccc32)CC1`: the cytotoxicity was 7.1% (inactive).

As for `N#CC1=C(N)SC(N)=C(C#N)C1CCC1CCCCC1`, the cytotoxicity is 35.2% (inactive).

On to `NS(=O)(=O)c1ccc(NC=C2C(=O)OC3(CCCCC3)OC2=O)cc1`, for which the cytotoxicity was 8.5% (inactive).

As to `CCc1nnc(NC(=O)CN2CCN(c3ccccc3OC)CC2)s1`, the cytotoxicity is -2.9% (inactive).

With `Cc1cc(C)nc(SCc2ccc3nonc3c2)n1`, the cytotoxicity is -23.2% (inactive).

On to `O=S(=O)(Nc1ccc2c(c1)OCCO2)c1cccc2cccnc12`, for which the cytotoxicity was 4.7% (inactive).

For the compound `CCOC(=O)c1ccccc1NC(=O)C1COc2ccccc2O1` (stereo unspecified), the cytotoxicity is -10.4% (inactive).

As for `O=C(/C=C/c1ccccc1)c1ccccc1`, the cytotoxicity was 56.5% (active).

On to `O=C(Nn1c(C2CC2)nc2ccccc2c1=O)c1ccco1`, for which the cytotoxicity is -1.6% (inactive).

Regarding `CCc1nnc(NC(=O)c2ccc(COc3ccc(C)cc3)o2)s1`, the cytotoxicity was -2.5% (inactive).

As to `C=C(C)COc1ccc(-c2nc(N)ncc2Oc2ccccc2OCC)c(O)c1`, the cytotoxicity was 18.1% (inactive).

Consider `CCOc1cc(C(=O)N2CCc3cc(OC)c(OC)cc3C2)ccc1OC(F)F`, for which the cytotoxicity is 89.4% (active).

For `COC(=O)C1C(=O)c2c([nH]c(C(=O)OCCOC(C)C)c2C)CC1C` (stereo unspecified), the cytotoxicity was -0.2% (inactive).

In the case of `Cc1ccc2c(c1)C(c1ccccc1)N(C(=O)c1ccc(Br)o1)CC(=O)N2` (stereo unspecified), the cytotoxicity was -13.7% (inactive).

For `CC(C)c1ccc(Nc2nc(NCc3ccco3)nc(N3CCOCC3)n2)cc1`, the cytotoxicity is 35.8% (inactive).

With `Cc1cccn2c(=O)c3cc(C(=O)N4c5ccccc5CC4C)n(C)c3nc12` (stereo unspecified), the cytotoxicity was 77.7% (active).

Take `CCc1ccc2[nH]c(=O)c(CN(CCO)C(=O)NCc3ccccc3)cc2c1`: the cytotoxicity is -4.1% (inactive).

As to `CCOC(=O)c1ccc2nc(NC(=O)C(C)C)sc2c1`, the cytotoxicity was 6.2% (inactive).

Consider `CN1CCN(S(=O)(=O)c2ccc(NC(=O)Nc3cccc(Cl)c3)cc2)CC1`, for which the cytotoxicity was 53% (active).

In the case of `CCOC(=O)CSC1=C(C#N)C(c2ccc(Cl)cc2)CC(=O)N1` (stereo unspecified), the cytotoxicity was -10.7% (inactive).

Take `CCOC(=O)c1c(C)oc2c1c1c(c3ccccc32)OCN(Cc2cccnc2)C1`: the cytotoxicity was 29.9% (inactive).

On to `CCCc1nc2sc3c(SCC(=O)NCc4ccco4)ncnc3c2c2c1CCC2`, for which the cytotoxicity is 50.3% (active).

As to `CCOc1ccc(S(=O)(=O)Nc2cc(OC)ccc2OC)cc1`, the cytotoxicity is 75.9% (active).

Consider `C=CCN1C(c2ccccc2)=CS/C1=C(\C#N)c1nnc2n1CCCCC2`, for which the cytotoxicity is -0.6% (inactive).

Take `O=C(NCc1ccc2c(c1)OCO2)c1cc2n(n1)C(C(F)(F)F)CC(c1ccc3c(c1)OCO3)N2` (stereo unspecified): the cytotoxicity is 21.6% (inactive).

As for `CCC(=O)Nc1ccc2c(c1)ncn2-c1ccccc1OC`, the cytotoxicity was -32.9% (inactive).

Turning to `CC(=O)C1=C(C)NC(SCC(=O)c2ccccc2)=C(C#N)C1CC(C)C` (stereo unspecified), the cytotoxicity was 3.7% (inactive).

On to `CC(=O)C1=C(O)C(=O)N(CCN2CCOCC2)C1c1ccc(N(C)C)cc1` (stereo unspecified), for which the cytotoxicity was -11.6% (inactive).

Regarding `CCOC(=O)c1[nH]c2ccccc2c1NC(=O)CN1CCCCC1`, the cytotoxicity was -11.1% (inactive).

With `O=C(CSc1nc2cc(Cl)ccc2s1)NC(=O)NCc1ccco1`, the cytotoxicity is -8.3% (inactive).

Take `Cc1ccc(SC(C)C(=O)NCC(C)C)cc1` (stereo unspecified): the cytotoxicity was 0% (inactive).

On to `COc1ccc(CNC(=O)CSc2nc3nc(C)cc(C)n3n2)cc1`, for which the cytotoxicity was 1.6% (inactive).

On to `CCN(Cc1ccccc1)S(=O)(=O)c1ccc(C(=O)Nc2nnc(-c3ccccc3OC)o2)cc1`, for which the cytotoxicity was 37.9% (inactive).

Consider `Cc1ccc(C2CC(=O)c3cnc(N4CCN(c5ccccc5)CC4)nc3C2)cc1` (stereo unspecified), for which the cytotoxicity was 17.2% (inactive).

On to `O=C(NCc1ccc2c(c1)OCO2)c1ccc(-c2ccc(Cl)cc2)o1`, for which the cytotoxicity was 61.3% (active).

Consider `CC1(C)c2ssc(=S)c2-c2ccccc2N1C(=O)c1ccco1`, for which the cytotoxicity is -6.9% (inactive).

With `Cc1cccc(NC(=O)c2cc3c(n(-c4ccccc4)c2=O)CCCC3=O)n1`, the cytotoxicity is 20% (inactive).

Regarding `C=CCn1c(=N)n(CC(=O)OC)c2ccccc21`, the cytotoxicity is 8.1% (inactive).

For the compound `CCOc1ccc(OC(=O)c2cccnc2)cc1`, the cytotoxicity was 10.2% (inactive).

As to `COc1cc(Br)cc(CN2CCN(C=O)CC2)c1O`, the cytotoxicity is -2.1% (inactive).

Take `O=C1[C@@H]2Cc3ccccc3CN2C(=O)N1c1cccc(F)c1`: the cytotoxicity was -8.3% (inactive).

Turning to `COc1cc(-c2nnc(-c3cccs3)o2)cc(OC)c1OC`, the cytotoxicity was -28.7% (inactive).

Turning to `COc1ccc2c(c1OC)C(=O)N1c3ccccc3C(=O)N(c3ccc(F)cc3)C21` (stereo unspecified), the cytotoxicity is 12.3% (inactive).

On to `COc1ccc(-c2cc(C(F)(F)F)nc(SCC(=O)N3CC(C)OC(C)C3)n2)cc1OC` (stereo unspecified), for which the cytotoxicity was -1.3% (inactive).

In the case of `O=C(Nc1ccc(-c2nc3ncccc3o2)cc1)c1ccco1`, the cytotoxicity was -8.5% (inactive).

As for `Cc1nnc(NC(=O)C2CCN(c3cnccn3)CC2)s1`, the cytotoxicity is -12.6% (inactive).

`CCOC(=O)c1c(C)oc2c1c(C(c1cccnc1)N1CCN(C)CC1)c(O)c1ccccc12` (stereo unspecified): the cytotoxicity is 125% (active).

In the case of `CCOc1ccccc1Oc1coc2cc(O)ccc2c1=O`, the cytotoxicity was -11.5% (inactive).

For the compound `O=C(O)c1ccc2cccc(Cl)c2c1O`, the cytotoxicity is 24.3% (inactive).

As to `CCc1cc(C(=O)Cc2nc3ccccc3[nH]2)c(O)cc1O`, the cytotoxicity was 20% (inactive).

For `O=C(Nc1ccc(C(=O)Oc2ccccc2)c(O)c1)c1ccco1`, the cytotoxicity is -1.3% (inactive).

With `Cc1ccc(C(=O)N2CCN(c3cccc(Cl)c3)CC2)cc1C`, the cytotoxicity was 27.4% (inactive).

With `COc1ccccc1N(CC(=O)N1CCCCCC1)S(C)(=O)=O`, the cytotoxicity is -11.5% (inactive).

Regarding `O=C(Nc1nc2ccccc2[nH]1)c1ccc(F)cc1`, the cytotoxicity is -12% (inactive).

In the case of `Cc1cc(C)c2nc(SCC#N)cc(C)c2c1`, the cytotoxicity was 15.7% (inactive).

For `Cc1ccccc1Cc1c(C)nc2c(C(=O)N3CCN(Cc4ccc5c(c4)OCO5)CC3)cnn2c1C`, the cytotoxicity was -9.2% (inactive).

On to `Cc1ccc(-c2nn3c(C)nnc3s2)cc1NC(=O)c1ccc(Br)o1`, for which the cytotoxicity is -0.3% (inactive).

For `COc1cc(C2C(C(=O)c3cccs3)=C(O)C(=O)N2c2cc(C)on2)ccc1O` (stereo unspecified), the cytotoxicity is 14.5% (inactive).

For `Cn1cc(C(=O)N2CCN(C(=O)c3ccco3)CC2)c2c3ccccc3n(C)c2c1=O`, the cytotoxicity is -0.8% (inactive).

Consider `Cc1ccc2c(c1)NC(=O)C(CC(=O)NCCN(C)C)O2` (stereo unspecified), for which the cytotoxicity is -2.3% (inactive).

Regarding `COc1cc(-c2c(C#N)c(N)nc3c2c(C)nn3-c2ccc(C)c(C)c2)cc(OC)c1OC`, the cytotoxicity is 57.8% (active).

Take `O=C(O)C1C2C=CC3(CN(Cc4ccncc4)C(=O)C13)O2` (stereo unspecified): the cytotoxicity was -2.7% (inactive).
